# Target: Metabotropic glutamate receptor 6 (Homo sapiens) (UniProt O15303)
# Test: mGlu6 agonist response modulation at 10 µM, profiling panel, selectivity assay for mGlu8/mGlu7 PAM project, cell-based, GIRK thallium flux, agonist curve fold shift (AID 743421)
# Conditions: mGlu6/GIRK cells, thallium flux (Fluo Zn), agonist CRC fold shift, stronger effect = higher value
# Chain of Metabotropic glutamate receptor 6 (Homo sapiens) (O15303 whole entry, looked up): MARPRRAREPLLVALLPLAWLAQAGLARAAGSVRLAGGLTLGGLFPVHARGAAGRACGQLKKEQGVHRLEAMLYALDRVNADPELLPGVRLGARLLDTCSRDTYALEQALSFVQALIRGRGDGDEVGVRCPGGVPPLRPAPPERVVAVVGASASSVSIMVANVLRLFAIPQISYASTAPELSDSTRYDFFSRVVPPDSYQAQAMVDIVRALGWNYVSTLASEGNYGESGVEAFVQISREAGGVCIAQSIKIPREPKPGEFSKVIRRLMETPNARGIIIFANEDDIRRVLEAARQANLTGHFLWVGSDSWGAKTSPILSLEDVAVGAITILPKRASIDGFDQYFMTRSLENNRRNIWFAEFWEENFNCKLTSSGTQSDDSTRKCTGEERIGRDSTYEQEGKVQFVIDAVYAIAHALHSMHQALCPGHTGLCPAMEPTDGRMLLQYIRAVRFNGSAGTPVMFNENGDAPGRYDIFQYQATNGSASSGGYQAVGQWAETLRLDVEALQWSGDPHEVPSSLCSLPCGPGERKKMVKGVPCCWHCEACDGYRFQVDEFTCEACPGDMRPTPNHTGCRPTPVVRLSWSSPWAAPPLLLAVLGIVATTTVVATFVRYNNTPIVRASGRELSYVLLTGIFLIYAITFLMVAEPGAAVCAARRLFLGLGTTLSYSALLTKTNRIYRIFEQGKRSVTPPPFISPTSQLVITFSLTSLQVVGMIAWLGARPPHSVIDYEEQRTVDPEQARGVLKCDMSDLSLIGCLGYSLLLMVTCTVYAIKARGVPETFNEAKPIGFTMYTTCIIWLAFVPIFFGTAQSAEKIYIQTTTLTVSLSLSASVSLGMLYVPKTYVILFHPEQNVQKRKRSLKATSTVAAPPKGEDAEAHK
smiles,measurement,value
COC(=O)c1ccc(-n2c(C)cc(C(=O)CSc3ccc(NC(C)=O)cc3)c2C)cc1,fold shift,2.59

# From PubChem BioAssay AID743421 (Vanderbilt Specialized Chemistry Center, 2014)
